About 2,100 (0.53%) of roughly 400,000 compounds were called active. Inconclusive results (about 14%) are left out. No rule for the calls is given here. For the sample, actives were picked, then their nearest neighbours and some compounds at random.

In this test the target is Ataxin-2 (Homo sapiens) (UniProt Q99700). Put plainly: qHTS for Inhibitors of ATXN expression. It is filed as functional. In general terms: In qHTS, concentration-response curves come from the screen itself.
Chain of Ataxin-2 (Homo sapiens) (Q99700 whole entry): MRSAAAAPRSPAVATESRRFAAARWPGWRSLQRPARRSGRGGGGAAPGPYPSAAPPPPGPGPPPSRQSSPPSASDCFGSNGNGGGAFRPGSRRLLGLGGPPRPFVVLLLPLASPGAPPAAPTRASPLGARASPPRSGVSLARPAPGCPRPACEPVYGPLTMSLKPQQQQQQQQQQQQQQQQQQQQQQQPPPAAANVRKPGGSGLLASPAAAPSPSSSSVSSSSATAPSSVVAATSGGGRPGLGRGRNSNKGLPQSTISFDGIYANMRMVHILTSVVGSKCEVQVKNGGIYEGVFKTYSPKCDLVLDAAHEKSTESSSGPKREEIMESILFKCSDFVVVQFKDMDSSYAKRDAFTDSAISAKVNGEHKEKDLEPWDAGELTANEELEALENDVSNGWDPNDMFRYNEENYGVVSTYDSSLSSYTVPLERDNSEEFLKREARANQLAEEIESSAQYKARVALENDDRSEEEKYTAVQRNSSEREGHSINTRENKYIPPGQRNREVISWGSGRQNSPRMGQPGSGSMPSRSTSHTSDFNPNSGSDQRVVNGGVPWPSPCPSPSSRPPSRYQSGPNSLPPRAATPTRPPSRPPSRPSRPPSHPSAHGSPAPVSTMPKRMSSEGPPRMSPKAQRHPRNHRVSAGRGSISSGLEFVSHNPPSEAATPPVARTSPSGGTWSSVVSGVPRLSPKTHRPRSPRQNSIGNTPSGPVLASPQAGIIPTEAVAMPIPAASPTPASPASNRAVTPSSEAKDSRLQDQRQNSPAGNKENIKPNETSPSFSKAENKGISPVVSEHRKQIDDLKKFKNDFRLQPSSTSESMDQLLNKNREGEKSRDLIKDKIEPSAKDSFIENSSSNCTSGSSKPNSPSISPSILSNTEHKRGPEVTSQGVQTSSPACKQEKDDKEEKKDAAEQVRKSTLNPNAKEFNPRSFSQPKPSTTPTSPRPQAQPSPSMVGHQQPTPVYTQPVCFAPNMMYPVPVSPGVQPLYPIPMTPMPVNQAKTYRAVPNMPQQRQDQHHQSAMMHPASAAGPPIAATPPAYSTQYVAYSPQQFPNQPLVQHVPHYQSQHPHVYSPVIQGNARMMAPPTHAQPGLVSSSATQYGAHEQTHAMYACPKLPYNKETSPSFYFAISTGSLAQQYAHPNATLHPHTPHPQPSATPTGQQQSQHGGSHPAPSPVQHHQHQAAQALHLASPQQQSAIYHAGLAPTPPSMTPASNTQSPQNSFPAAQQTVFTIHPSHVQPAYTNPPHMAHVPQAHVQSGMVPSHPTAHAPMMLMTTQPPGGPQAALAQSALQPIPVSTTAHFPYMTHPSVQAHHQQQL
`O=C(c1ccc(F)cc1)C(CN1CCOCC1)c1ccccc1` (stereo not given): the Potency is 25.1 µM (active).
Regarding `Cc1nc(N/N=C/c2ccc(Br)cc2)cc(N2CCOCC2)n1`, the Potency result is “inactive”.
Turning to `O=[N+]([O-])c1cncc([N+](=O)[O-])c1Nc1cccc(O)c1`, the Potency was 22.4 µM (active).
Next, `Cc1ccc(NC(=O)CN(C)C(=O)COC(=O)c2nccnc2N)cc1`: “inactive”; `COc1ccc(C2=CSC3=NCCN23)cc1Br`: “inactive”.
Next, `CCOC(=O)N1CCN(c2nc(-c3ccccc3)c3ccccc3n2)CC1`: “inactive”; `CCCCN(C)C(=O)c1ccc2c(c1)N(Cc1cccc(F)c1)C(=O)c1ccccc1S2`: 25.1 µM (active); `N=c1c(S(=O)(=O)c2ccc(Br)cc2)cc2c(=O)n3ccccc3nc2n1Cc1ccco1`: “inactive”.
As to `COc1ccc(C2C=C(c3ccccc3)Nc3nc(NS(=O)(=O)c4ccccc4)nn32)cc1` (stereo not given), the Potency entry is “inactive”.
As for `CC(C)=CCc1cc([C@@H]2COc3c(ccc4c3C=CC(C)(C)O4)C2)c(O)cc1O`, the Potency is 35.5 µM (active).
Next, `COn1c(=O)c(-c2ccc(F)cc2)[n+]([O-])c2ccccc21`: “inactive”; `N#Cc1ccccc1Cn1cc(/C=C/[N+](=O)[O-])c2ccccc21`: 29.9 µM (active).
As to `Cc1ccc(NC(=O)C2OCCc3ccccc32)cc1C` (stereo not given), the Potency entry was “inactive”.
The value for `CCCc1c(-c2ccc(O)cc2)nn(-c2ccc(O)cc2)c1-c1ccc(O)cc1` was 25.1 µM (active); that for `CCOCCCn1/c(=N/C(=O)c2cccs2)c(C#N)cc2c(=O)n3ccccc3nc21` was “inactive”; that for `Cc1cc(CNC(=O)c2cccc([N+](=O)[O-])c2C)c2ccccc2n1` was “inactive”.
Next, `CC(C)(CNC(=O)c1ccc(S(=O)(=O)Nc2cccc(C(F)(F)F)c2)cc1)N1CCOCC1`: “inactive”.
Take `CCCc1nnc(SCC(=O)Nc2ccccc2F)o1`: the Potency result is “inactive”.
The value for `CCCCCCCCN1C(=O)[C@H](CC(=O)NCc2ccc(OC)c(OC)c2)C[C@@]2(C(=O)OC)CCCCC=C12` was 35.5 µM (active); that for `N#CCC(=O)N/N=C/c1cc(-c2ccccc2)n(-c2ccc(Cl)cc2)c1-c1ccccc1` was “inactive”; that for `CCN(CC)c1ccc(C(=C2C=CC(=[N+](CC)CC)C=C2)c2ccc(N(CC)CC)cc2)cc1` was 10 µM (active).
The value for `Cc1csc(NC(=O)c2cc3c(s2)-c2ccccc2OC3)n1` was “inactive”; that for `O=C(NC(=S)N1CCN(c2ccc(C(F)(F)F)cc2[N+](=O)[O-])CC1)c1cccs1` was 39.8 µM (active).
For `Cc1ccc(S(=O)(=O)/N=C2\C=C(Nc3cccc(C(=O)O)c3)C(=O)c3ccccc32)c(C)c1`, the Potency was 28.2 µM (active).
Next, `COc1ccc(-c2c(C)c3ccc(O)c(CN4CCCCC4C)c3oc2=O)cc1OC` (stereo not given): “inactive”; `O=C(CN1C(=O)NC2(CCCC2)C1=O)Oc1ccc2ccc(=O)oc2c1`: “inactive”.
For the molecule `CC1CN(C(S)=Nc2ccc(Cl)cc2)CC(C)O1` (stereo not given), the Potency entry is “inactive”.
Next, `CCN(CC)c1ccc(C=C(c2nnnn2-c2ccccc2)c2nnnn2-c2ccccc2)cc1`: “inactive”.
The value for `Cc1ccc(Cn2c(=N)c(C(=O)NCC3CCCO3)cc3c(=O)n4cccc(C)c4nc32)cc1` (stereo not given) was “inactive”; that for `Nc1c(Cl)c(Cl)nc(C(=O)OCC(=O)NCc2ccccc2)c1Cl` was “inactive”.
The value for `Cc1cc(C(=O)CCl)c(C)n1CCc1ccc(F)cc1` was 37.7 µM (active); that for `CC1=C(C(=O)Nc2nc3ccccc3s2)C(c2ccco2)C(C#N)=C(SCC(=O)NC2CCCCC2)N1` (stereo not given) was “inactive”.
In the case of `C[C@H](CO)N1C[C@H](C)[C@@H](CN(C)C(=O)Nc2ccc3c(c2)OCO3)Oc2c(NC(=O)Nc3ccc(C(F)(F)F)cc3)cccc2C1=O`, the Potency was 22.4 µM (active).
In the case of `CN(C)C(=O)COc1ccc2c(-c3ccccc3)cc(=O)oc2c1`, the Potency result was “inactive”.
In the case of `CCOc1ccc(NC(=O)CC(NC(C)=O)c2ccccc2)cc1S(=O)(=O)N1CCCC1` (stereo not given), the Potency result is “inactive”.
The value for `NNC(=O)c1cc2c(N3CCC(Cc4ccccc4)CC3)ncnc2s1` was “inactive”.
On to `Cc1occc1C(=O)NNC(=O)Nc1ccc(Cl)c(Cl)c1`, for which the Potency result is “inactive”.
The value for `Cc1ccccc1-n1c2nc(=O)n(C)c(=O)c-2cc2ccccc21` was “inactive”.
Next, `Cc1ccc(C(=O)NCCC(C)C)cc1NC(=O)c1nsc2ccccc12`: 25.1 µM (active); `CC(C)=CC(=O)Nc1cccc(S(=O)(=O)NC2=NCCCCC2)c1`: “inactive”.
Next, `N#Cc1ccccc1Cn1cc(/C=N/Nc2ccc([N+](=O)[O-])cn2)c2ccccc21`: “inactive”; `CC(C)N1CCN(Cc2ccc(C#CCCO)cc2)CC1CCO` (stereo not given): “inactive”.
`CN1CCCC1CCNc1ccc2c(=O)c3ccccc3oc2c1` (stereo not given): the Potency entry is “inactive”.
The value for `COc1ccc(CC(N)c2csc(NC(=O)Nc3ccc(C(C)C)cc3)n2)cc1` (stereo not given) was 39.8 µM (active); that for `CCc1ccc(-c2cc(C(F)(F)F)n3nc(C(=O)Nc4c(C)nn(Cc5ccccc5Cl)c4C)cc3n2)s1` was “inactive”.
Next, `COc1ccc(-c2oc(NC(=O)CCl)c(C#N)c2-c2ccc(OC)cc2)cc1`: 31.6 µM (active); `O=C(OCCOc1ccccc1Cl)c1cc(S(=O)(=O)N2CCCCC2)ccc1N1CCOCC1`: “inactive”; `Oc1ccc(-c2nccc(-c3ccc(Cl)cc3)n2)cc1`: “inactive”.
The value for `CCCCCC[n+]1ccccc1C=Cc1ccc(N(C)C)cc1` was 7.94 µM (active).
On to `C=CCc1cc(/C=C2\C(=N)N3N=C(CC(=O)N4CCOCC4)SC3=NC2=O)cc(OC)c1O`, for which the Potency result was “inactive”.
The value for `COCOCCn1cc(CN2CCS(=O)(=O)N(Cc3ccc(-c4ccc(Cl)c(Cl)c4)cc3)C(C(C)C)C2=O)nn1` (stereo not given) was 28.2 µM (active); that for `Cc1ccc(CNc2nc(NCC3CC3)nc3ccsc23)c(C)c1` was 39.8 µM (active).
Next, `N#CC(C#N)=Cc1cnc(O)c(C#N)c1Nc1ccccc1`: “inactive”.
Next, `Cc1cc(=O)oc2c3c(ccc12)OCN(Cc1ccc(Cl)cc1)C3`: “inactive”.
Consider `COc1cccc(/C=C/c2nc(C#N)c(N3CCC(C(N)=O)CC3)o2)c1`, for which the Potency result was “inactive”.
Turning to `CC1CCCCC1NC(=O)COC(=O)c1c2c(nc3ccccc13)/C(=C\c1ccco1)CC2` (stereo not given), the Potency entry is “inactive”.
Next, `CC(=O)N1CCSc2ccc(S(=O)(=O)N3CCC(C)CC3)cc21`: “inactive”; `Nc1c(C(=O)Nc2ccc(S(=O)(=O)N3CCCC3)cc2)sc2nc3ccc(OC(F)(F)F)cc3cc12`: 4.47 µM (active).
`CN(C)c1ccc(-c2[nH]nc(O)c2NC(=O)c2ccccn2)cc1`: the Potency was 25.1 µM (active).
The value for `O=S(=O)(NCC1CCN(Cc2ccccc2)CC1)c1ccccc1C(F)(F)F` was “inactive”; that for `CCN(C(=O)COC(=O)CCC(=O)c1ccc(Cl)cc1)c1c(N)n(Cc2ccccc2)c(=O)[nH]c1=O` was “inactive”; that for `O=C(Cc1ccc(NC2=NC3CS(=O)(=O)CC3S2)cc1)N1CCN(c2ccc(F)cc2)CC1` (stereo not given) was “inactive”.
Next, `CCC(C)Sc1nc(O)c2cnn(-c3ccc(F)cc3)c2n1` (stereo not given): “inactive”; `O=C(CCCC(=O)NNC(=O)Nc1ccccc1)NNC(=O)Nc1ccccc1`: “inactive”; `O=C(N/N=C/c1cn(Cc2ccccc2)c2ccccc12)c1ccncc1`: “inactive”.

(Values after ChEMBL document CHEMBL1201862, “PubChem BioAssay data set” (2004).)
